Rows were chosen to be rich in hits. Some 4.1% of all compounds tested hit in one or more screens of this group.
DAX1 inh-1: DAX1 (NR0B1) inhibitors on StAR promoter, primary screen, cell-based, luminescence, SF-1 (NR5A1), full-length DAX-1; inhibition, % at 6.8 µM; HEK293T StAR-luciferase reporter, SF-1/DAX-1 repression relief; hit rate 1.1% among 370,000;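 active = inhibition above the mean over all tested compounds plus 3 SD, cut at about 3.6% in these data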;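 also: 0% = DAX-1 cells with DMSO and 100% = cells lacking DAX-1 with DMSO; higher inhibition means more luminescence from relief of DAX-1 repression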
hcDAF-12 act: H. contortus DAF-12 nuclear receptor activators, primary screen, cell-based, luminescence, HEK293, lit1-tk-luc reporter; HEK293 hcDAF-12 lit1-tk-luc reporter; 0% DMSO, 100% Δ7-dafachronic acid; activation, % at 6.8 µM; hit rate 1.4% among 370,000;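 active = activation above the mean of all tested compounds plus 3 SD, cut at about 5.5% in these data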;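 also: 100% = response to 3 µM Δ7-dafachronic acid high control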
hgDAF12 agonist: H. glycines DAF-12 receptor agonists, primary screen, cell-based, luminescence, HEK293, GAL4 fusion, UAS-luciferase | AID 687014, 2013 | hit rate 1.8% among 370,000 | activation, % at 6.8 µM | HEK293 GAL4-hgDAF12 UAS-luciferase reporter, agonist luminescence; normalized to butyrate control;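 active = activation above a cutoff set at the mean of all screened compounds plus 3 SD, cut at about 10% in these data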;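 also: 0% = DMSO wells and 100% = sodium butyrate wells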
DAX1 inh-2: DAX1 (NR0B1) inhibitors, primary screen, cell-based, HEK293, Gal4-DAX1, luciferase luminescence; Nuclear receptor subfamily 0 group B member 1 (Homo sapiens), P51843; HEK293 Gal4-DAX1 luciferase reporter; inhibition, % at 6.75 µM; hit rate 0.99% among 340,000; AID 504766, 2011;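 active = inhibition above the mean over all tested compounds plus 3 SD, cut at about 4.2% in these data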;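 also: 0% = DAX1-transfected cells with DMSO and 100% = empty-vector control cells with DMSO; inhibition shows as a rise in luminescence from relieved DAX1 repression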
Target sequence (P51843 207-470 limits assumed): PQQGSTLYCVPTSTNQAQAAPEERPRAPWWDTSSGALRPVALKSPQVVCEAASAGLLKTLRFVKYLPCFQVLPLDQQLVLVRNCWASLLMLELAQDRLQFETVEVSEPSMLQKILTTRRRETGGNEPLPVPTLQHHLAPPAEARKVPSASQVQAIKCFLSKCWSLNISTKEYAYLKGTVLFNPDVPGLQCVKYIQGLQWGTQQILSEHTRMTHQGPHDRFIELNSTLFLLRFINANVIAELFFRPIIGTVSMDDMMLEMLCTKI
ssDAF-12 act: S. stercoralis DAF-12 nuclear receptor activators, primary screen, cell-based, luminescence, HEK293, GRIP1 co-expression, lit1-tk-luc; hit rate 1% among 370,000; AID 652126, 2013; activation, % at 6.8 µM; HEK293 ssDAF-12/GRIP1 lit1-tk-luc reporter; % of 3 µM dafachronic acid response;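 active = activation above the mean over all tested compounds plus 3 SD, cut at about 0.9% in these data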;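 also: 0% = DMSO-only wells and 100% = 3 µM delta7-dafachronic acid wells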
The depositor's hits bear a star; x = no result shown.

SMILES	DAX1 inh-1	hcDAF-12 act	hgDAF12 agonist	DAX1 inh-2	ssDAF-12 act
CCCCNC(=S)N/N=C/c1sccc1C	-0.5	-1.4	10.9*	2.2	-1.2
CN(C)C(=O)N1CCN(c2nc(-c3ccccc3)cs2)CC1	1.1	0.2	9.7	4.6*	-0.7
FC(F)(F)Oc1ccc(Cn2ccc3ccc(-c4ccc5ccn(Cc6ccc(OC(F)(F)F)cc6)c5c4)cc32)cc1	-0.4	1.3	4.6	x	-0.7
Cc1cccc(-c2nsc(SCC(=O)N3CCCC3)n2)c1	2.6	1.9	12.8*	2.0	-0.2
COc1cc(/C=N/NS(=O)(=O)c2ccc(C)cc2)ccc1OCc1ccc(C(=O)O)cc1	3.1	3.3	13.2*	-6.0	0.4
O=C(Nn1cnc2ccccc2c1=O)c1ccccc1Cl	0.8	0.1	2.3	2.0	-0.6
CN(Cc1nc2ccccc2c(=O)[nH]1)C(=O)c1cccc(S(=O)(=O)N2CCCC2)c1	3.7*	-1.5	1.9	1.4	-0.7
CN1CCN(C2CCN(c3ccc(Nc4nnc(Cl)c(Nc5ccccc5S(C)(=O)=O)n4)c(OC(CF)CF)c3)CC2)CC1	0.3	-1.0	-0.7	-0.6	-1.2
COc1cccc(CC(NC(C)=O)C(=O)NC2CCN(S(=O)(=O)c3ccc(F)cc3)CC2)c1OC (stereo not drawn)	0.5	1.7	3.6	-0.6	-1.0
O=C(NCCc1c[nH]c2ccccc12)C(=O)NCC1OCCCN1S(=O)(=O)c1ccc(F)cc1 (stereo not drawn)	-1.1	-1.2	-4.3	-0.5	-1.5
CC(Cc1cccs1)NC(=O)c1cccs1 (stereo not drawn)	1.8	4.4	4.6	1.4	-1.6
C#CCN1CC(N(C)CCOC(=O)c2ccc(C(C)(C)C)cc2)CS1(=O)=O (stereo not drawn)	-0.5	2.5	-2.7	x	-0.9
CCC1=NN2C(=N)/C(=C\c3cccn3-c3ccc(Br)cc3)C(=O)N=C2S1	0.1	-0.3	1.0	4.7*	-0.9
Cc1ccc(S(=O)(=O)N2[C@@H](Cc3ccccc3)CO[C@H]2CC(=O)c2ccccc2)cc1	-1.0	0.6	-0.8	x	-0.9
Cc1ccc2c(c1)CCCN2CC(=O)N(C)c1c(N)n(Cc2ccccc2)c(=O)[nH]c1=O	-0.8	1.8	0.3	0.7	1.3*
CN(CCOC(=O)c1cc2ccccc2o1)C1CN(Cc2cn(Cc3cccc(F)c3)nn2)S(=O)(=O)C1 (stereo not drawn)	-0.5	-0.9	-0.7	x	-1.1
CCOP(=O)(OCC)C(NC(=O)Nc1ccc(C)cc1)C(N)=O (stereo not drawn)	-0.4	-1.5	1.8	x	-1.4
COC(=O)c1ccccc1NC(=O)C1CCN(c2ncnc3c2nc2n3CCCCC2)CC1	-0.2	-0.2	3.1	4.8*	-1.0
c1ccc(CCn2nnc3ccccc32)cc1	2.4	2.6	8.3	6.3*	-1.2
O=C(NC(=S)Nc1ccccc1C(=O)O)c1ccc2ccccc2c1	0.5	-1.3	1.2	-1.0	-0.8
Cc1ccccc1-n1nc2c(c1NC(=O)c1ccc(S(=O)(=O)N(C)C)cc1)CSC2	0.6	5.9*	-1.6	0.2	-0.6
Cc1ccccc1C1CCCN(C(=O)c2cc(COc3c(F)cccc3F)on2)C1 (stereo not drawn)	-0.5	-2.3	-2.7	-1.6	-1.5
O=C(Nc1ccc2ccccc2c1)c1cc(F)c(F)cc1Cl	2.9	0.1	10.1	3.6	0.5
CCc1nnc(NC(=O)c2ccc3c(=O)n4c(nc3c2)CCC4)s1	4.4*	0.9	4.5	4.2*	-0.8
CSc1ccccc1C(=O)N1CCc2ccc(NC(=O)c3ccccn3)cc2C1	2.7	2.9	10.7*	0.6	-0.7
SMILES	DAX1 inh-1	hcDAF-12 act	hgDAF12 agonist	DAX1 inh-2	ssDAF-12 act
Brc1ccc(-c2nc(-c3ccncc3)no2)o1	0.6	-1.7	0.1	-0.2	-1.6
COC(=O)c1c(-c2ccccc2)oc2c1C(OCCO)CCC2 (stereo not drawn)	-1.4	-0.1	-0.8	x	-1.4
COc1ccc(N2CCCC2)c(NC(=O)COc2ccccc2Cl)c1	0.4	3.6	1.3	0.4	1.5*
O=C(CCC(=O)CCN1CCCCC1)CCN1CCCCC1	0.3	0.6	2.5	1.6	-0.3
CC1CC(C)CN(S(=O)(=O)c2ccc(NC(=O)CCNC(=O)c3ccc([N+](=O)[O-])cc3)cc2)C1 (stereo not drawn)	-1.2	0.2	0.9	-1.1	-0.9
COc1ccc2ccc(=O)oc2c1	-0.9	-1.5	-3.6	3.8	-1.2
Cc1cccnc1CN1CCN(C(=O)CCc2nnc(CCc3ccccc3)o2)CC1	0.7	0.5	4.7	0.4	-1.3
O=C(CSc1nc2ccsc2c(=O)n1CC1CCC(C(=O)O)CC1)c1ccc(F)cc1 (stereo not drawn)	-0.5	-0.9	11.2*	0.5	-1.7
COc1cccc(NC(=O)Nc2ccccc2Br)c1	0.6	-2.1	10.9*	1.7	-0.8
O=C(NC(Cc1ccccc1)C(=O)O)/C(=C/c1ccccc1)NC(=O)c1cccc(Br)c1 (stereo not drawn)	0.1	-1.3	0.1	1.5	-1.0
COc1ccc(C)cc1Nc1nc(-c2c[nH]c3ccccc23)cs1	-0.8	5.8*	-3.2	0.8	0.1
COc1ccc(C(=O)NCCOc2cccc(Oc3ccccc3)c2)cc1OC	-1.7	-1.1	-0.5	0.4	-1.4
Cc1ccc(-c2nc3cc(C)c(Br)c(C)n3c2CC(C)(C)C)cc1	0.5	6.5*	6.0	x	1.5*
COc1ccc(NC(=O)C(C)N2C(=O)c3ccccc3S2(=O)=O)c(OC)c1 (stereo not drawn)	1.2	-1.7	-1.3	0.3	-1.5
CC(/C=N/NC(=O)c1cccc(F)c1)=C\c1ccccc1	3.0	4.3	11.9*	0.8	0.4
Cc1ccccc1OCc1nc2ccccc2n1C	1.5	3.7	11.0*	1.8	-0.4
COc1ccc(C(=O)CSc2nnc(-c3n[nH]c4c3CCC4)n2N)cc1OC	-0.8	-2.4	-9.6	x	-1.2
O=C(CSC(=S)N1CCOCC1)Nc1nc(-c2ccccc2)c(-c2ccccc2)o1	0.8	-0.4	0.5	5.6*	-1.3
Clc1ccc(OCCn2ccnc2)c(Br)c1	0.4	-0.3	-0.3	-0.1	-1.3
O=C1C=C(N2CCCCC2)C2(CCCCC2)O1	-0.7	0.0	1.6	-0.4	-0.6
C[C@H]1[C@@H](OC(=O)NCc2ccco2)CC[C@@]23CCCN2C(=O)CCC[C@@H]13	x	0.0	3.8	x	-1.5
O=C(CC1CCCC1)NNC(=O)c1ccccc1O	0.1	-0.1	5.1	4.1	1.3*
Cc1sc2nc(CSC(C)C(=O)Nc3ccccn3)[nH]c(=O)c2c1C (stereo not drawn)	4.0*	1.9	3.6	0.5	-1.1

Screening data (PubChem BioAssay)
